Assay results from PubChem BioAssay AID1619 (SRMLSC, 2009).
Values joined by “and” are separate entries in the source; they are usually repeats but may differ in a detail not shown here. Identical values can stand only once. The campaign covered roughly 220,000 compounds. About 830 (0.38%) were called active.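 Rule for the calls: active = compound inhibiting the enzyme by more than half at any dose during confirmatory dose-response retesting; inconclusive = strong single-dose inhibitors picked by rank but not retested; inactive = the rest.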 Only a sample is shown. Entries with a potency or affinity are not part of this list.

target: Leucine aminopeptidase (Plasmodium falciparum (isolate 3D7)) (UniProt Q8IL11); assay: P. falciparum M17LAP inhibitors, primary screen, biochemical, fluorogenic H-Leu-NHMec substrate, 1536-well (AID 1619); settings: recombinant M17LAP, H-Leu-NHMec fluorogenic kinetic assay; at 30 µM; active compounds read high;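 note: plate controls were full reaction with DMSO carrier for no effect and no enzyme background for full effect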
Sequence (Q8IL11 whole entry, looked up): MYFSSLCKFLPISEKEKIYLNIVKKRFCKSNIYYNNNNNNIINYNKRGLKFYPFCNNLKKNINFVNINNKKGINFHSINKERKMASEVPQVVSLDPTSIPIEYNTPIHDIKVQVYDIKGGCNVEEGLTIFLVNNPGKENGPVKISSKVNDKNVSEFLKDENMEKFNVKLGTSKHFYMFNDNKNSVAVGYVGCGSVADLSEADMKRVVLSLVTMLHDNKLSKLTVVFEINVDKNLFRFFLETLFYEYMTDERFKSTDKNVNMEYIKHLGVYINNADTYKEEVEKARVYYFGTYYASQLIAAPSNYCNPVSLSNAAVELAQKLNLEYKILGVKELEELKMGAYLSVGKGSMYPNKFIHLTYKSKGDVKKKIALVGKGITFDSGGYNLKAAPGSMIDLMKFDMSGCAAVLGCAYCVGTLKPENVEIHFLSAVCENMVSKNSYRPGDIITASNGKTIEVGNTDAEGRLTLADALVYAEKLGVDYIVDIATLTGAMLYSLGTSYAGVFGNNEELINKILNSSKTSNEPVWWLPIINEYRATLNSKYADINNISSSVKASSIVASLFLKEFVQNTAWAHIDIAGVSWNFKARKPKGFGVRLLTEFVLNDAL

inhibition, inactive:
Cc1ccc(Cl)cc1NC(=O)N(C)CCO -0.32%
O=C(O)Cn1cc(/C=C2/SC(=O)N(CC(=O)N3CCCCCC3)C2=O)c2ccccc21 36.6%
O=Cc1cn(CC(=O)N2CCOCC2)c2ccccc12 13.4%
O=C(Cn1cc(C(=S)N2CCOCC2)c2ccccc21)N1CCOCC1 1.74%
O=C(O)Cn1cc(C(=S)N2CCOCC2)c2ccccc21 4.61%
O=C(NCc1ccccc1C(F)(F)F)C1CC(c2ccc(C(F)(F)F)cc2)=NO1 (stereo not given) -1.15%
Cc1ccc(CNC(=O)c2ccc3c(=O)n4c(-c5ccc(C)cc5)csc4nc3c2)cc1 4.76%
COC(=O)c1c(C)[nH]c(C(=O)NCc2ccco2)c1C -0.45%
CCC(=O)N(Cc1cc(=O)[nH]c2ccccc12)c1cccc(C)c1 -6.5%
Cc1ccc(-c2cc3nc(-c4ccccc4)cc(N4CCOCC4)n3n2)cc1 -15.5%
O=c1cc(-c2ccc(Br)cc2)[nH][nH]1 6.69%
CC(C)Cc1ccc(-c2cc(=O)[nH][nH]2)cc1 3.83%
O=c1[nH]c(-c2ccc(Cl)cc2)cs1 -0.58%
O=c1cc(-c2ccc(C3CCCCC3)cc2)[nH][nH]1 1.14%
O=c1c(O[C@@H]2O[C@H](CO)[C@H](O)[C@H](O)[C@H]2O)c(-c2ccc(O)c(O)c2)oc2cc(O)cc(O)c12 -6.93%
O=c1c(OC2OC(CO)C(O)C(O)C2O)c(-c2ccc(O)c(O)c2)oc2cc(O)cc(O)c12 (stereo not given) 31%
O=C(c1ccc(Br)cc1)N(C1=NCCCCS1)c1ccccc1 -5.89%
CC(Oc1ccc(NC(=O)c2ccco2)cc1)C(=O)N1c2ccccc2CC1C (stereo not given) -7.91%
CCOC(=O)c1c(N)c2cc([N+](=O)[O-])cnc2n1C -0.26%
CCc1nnc(NC(=O)CSc2nnc(-c3ccco3)o2)s1 4.71%
O=C(CSc1nnc(-c2ccc(S(=O)(=O)N3CCCC3)cc2)o1)NCC1CCCO1 (stereo not given) -1.86%
COC(=O)CSc1nnc(-c2ccc(NS(=O)(=O)c3ccccc3)cc2)o1 55.1%
O=C(NCC1CCCO1)c1ccc(NS(=O)(=O)c2ccccc2)cc1 (stereo not given) -3.12%
Cc1cc(NC(=O)Nc2ccc(C)c(C)c2)no1 1.89%
O=C1c2cccc3c([N+](=O)[O-])ccc(c23)C(=O)N1CCc1ccccn1 3.49%
Cc1cccc(OCCOC(=O)C2CCN(S(=O)(=O)c3cccs3)CC2)c1 -6.82%
COc1ccc(C(C)NC(=O)c2cccc([N+](=O)[O-])c2)cc1OC (stereo not given) 1.09%
COc1ccc(NC(=S)N/C(=N/S(=O)(=O)c2ccc(C)cc2)c2ccccc2)cc1 -2.37%
CCOC(=O)c1cn(Cc2ccccc2)nn1 -4.7%
OC1(c2ccccc2)CCN(Cc2ccccc2)CC1 11.4%
Cc1ccc(-n2cc(CN3CCN(C(=O)c4ncn[nH]4)CC3)c(-c3ccc(F)cc3)n2)cc1 5.18%
CCCOc1ccc(N2C(=O)CC(SCc3nc4ccccc4[nH]3)C2=O)cc1 (stereo not given) 9.24%
CCOc1ccc(N2C(=O)CC(SCC(=O)O)C2=O)cc1 (stereo not given) 11.6%
COC(=O)c1ccc(N2C(=O)CC(SCCN)C2=O)cc1 (stereo not given) 6.69%
CCCOc1ccc(N2C(=O)CC(SCCc3nc4ccccc4[nH]3)C2=O)cc1 (stereo not given) 0.77%
O=c1[nH]c2cccnc2n1-c1cccc([N+](=O)[O-])c1 -2.76%
Fc1ccc(OCc2nc(-c3cccs3)no2)cc1 -5.15%
O=C(Cn1cnc2c(cnn2-c2ccc(Cl)cc2)c1=O)NCC1CCCO1 (stereo not given) 8.72%
COc1ccc(C2CC(=O)C=C(NCc3ccc4c(c3)OCO4)C2)cc1 (stereo not given) 8.48%
CCN(CC)c1nc(C)c(C(C)=O)cc1C#N 3.26%
COc1ccccc1N1CCN(S(=O)(=O)Cc2ccccc2Cl)CC1 3.75%
COc1ccc(NC(=O)C(c2ccc(C)cc2)N(C)C(=O)c2cnccn2)cc1 (stereo not given) 1.36%
C/C(=N\NC(=O)CNc1ccccc1)c1ccccc1 -12.8%
C/C(=N/NC(=O)CC(=O)N/N=C(\C)c1ccc([N+](=O)[O-])cc1)c1ccc([N+](=O)[O-])cc1 9.49%
C/C(=N\NC(=O)CCc1c(C)n[nH]c1C)c1ccc([N+](=O)[O-])cc1 6.88%
C/C(=N\NC(=O)CC1N=C(Cc2ccccc2)NNC1=O)c1ccccc1 (stereo not given) 1.8%
Cc1ccc(S(=O)(=O)/N=C(\N)Nc2nc(C)c3cc(C)c(C)cc3n2)cc1 6.15%
O=C(CCSc1ccccc1)Nc1ccc(OCc2ccccc2)cc1 3.34%
COc1ccc(-c2nnc(SCC(=O)N/N=C/c3ccccc3C(=O)O)n2-c2ccccc2)cc1 -3.16%
COC(=O)c1ccc(COc2ccc(/C=C(\C#N)c3nc4ccccc4[nH]3)cc2OC)o1 -3.19%
N#C/C(=C/c1ccc(OCc2ccc(C(=O)O)cc2)c(Br)c1)c1cccc(F)c1 7.71%
COc1cc(/C=C(/C#N)c2ccc(F)cc2)ccc1OCc1ccc(C(=O)O)o1 34.9%
COc1cc(/C=C(/C#N)c2nc3ccccc3[nH]2)ccc1OCc1ccc(C(=O)O)o1 -33.5%
COc1ccc(NC(=O)COC(=O)Cc2c(F)cccc2Cl)cc1 5.4%
COc1ccc(NC(=O)Cc2c(F)cccc2Cl)c(OC)c1 -1.9%
COC(=O)CSc1nc(NC#N)nc(NC(C)(C)C)n1 4.9%
COc1ccc(-c2cc(C)nc(SCc3cccc(C(=O)O)c3)n2)cc1 38.6%
O=C(Nc1nc(=O)n(C(=O)c2cccc(C(F)(F)F)c2)s1)c1ccccc1 22.5%
Cc1ccc(C(=O)Nc2nc(=O)n(C)s2)cc1 4.51%
Cn1sc(NC(=O)c2ccccc2Cl)nc1=O -13.2%
Cn1sc(NC(=O)c2cccc(Cl)c2)nc1=O 12.3%
O=C(Nc1nc2ccccc2s1)c1ccccc1 0.27%
Cc1ccc(C(=O)Nc2nc(=O)n(C(=O)c3ccccc3C)s2)cc1 31.9%
Cc1ccc(C(=O)Nc2nc(=O)[nH]s2)cc1 -1.57% and 13.4%
Cn1sc(NC(=O)c2ccc(Cl)cc2)nc1=O 0.57%
CCN(CC)CCCN1C(=O)CSC1c1ccc2c(c1)OCO2 (stereo not given) 20.1%
O=C(NNC(=O)c1ccc(Br)o1)c1ccc(NC(=O)c2ccccc2)cc1 -6.75%
COCCCN(C(=S)NC(=O)c1ccc(C(C)(C)C)cc1)c1c(N)n(Cc2ccccc2)c(=O)[nH]c1=O 16.9%
Cc1ccc(C)c(Cn2c(=O)n(CCCC(=O)NCc3ccco3)c(=O)c3ccccc32)c1 10%
Cc1csc2nc(CCNS(=O)(=O)c3cccs3)cn12 -4.9%
O=C(NCc1ccccc1)C1=C[C@@H](c2ccc(Br)cc2)C[C@@H](OCc2ccc(CO)cc2)O1 7.8%
CCCc1[nH]nc2c1C(c1cn[nH]c1-c1ccc(F)cc1)C(C#N)=C(N)O2 (stereo not given) 29.9%
C=CCN(c1ccccc1)S(=O)(=O)c1cc(C(=O)NC2=NCCS2)ccc1Cl -0.31%
CC(C)Oc1cccc(C(=O)C2CCCN(Cc3cccn3-c3cccnc3)C2)c1 (stereo not given) 4.62%
O=C(COc1ccc(Br)cc1)Nc1nnc(-c2cccnc2)s1 -6.24%
Cc1ccc(C(=O)/C=C/c2c[nH]c3ccccc23)cc1 5.88%
COCCCNC(=O)c1ccccc1NS(C)(=O)=O -1.32%
CCOC(=O)C1CCN(S(=O)(=O)c2cnc[nH]2)CC1 3.88%
CC1CN(C(=S)c2cccc([N+](=O)[O-])c2)CC(C)O1 (stereo not given) 4.78%
Cc1nc2ccccc2n1C(=O)c1ccccc1[N+](=O)[O-] 7.68%
CCn1c(SCC(=O)Nc2cccc(C)n2)nnc1-c1ccco1 4.98%
Cc1ccccc1S(=O)(=O)Nc1nc2ccccc2nc1N1CCOCC1 16.6%
CC1=C(C(N)=O)C(c2ccccc2)n2nc(-c3cccs3)nc2N1 (stereo not given) -4.69%
Cc1cc(NC(=O)CSc2nnc(CNc3cccc(C(F)(F)F)c3)n2Cc2ccco2)no1 7.47%
O=C(CSc1nnc(CNc2cccc(C(F)(F)F)c2)n1Cc1ccco1)NCc1ccco1 7.9%
COc1ccc(NC(=O)CN(c2ccccc2)S(=O)(=O)N(C)C)cc1Cl -2.44%
COc1ccccc1-c1nnc(SCC(=O)N2CCOCC2)o1 -5.18%
Cc1ccc(S(=O)(=O)NC(=O)c2cc(C)n(-c3ccccc3)c2C)cc1 24.3%
Cc1ccc(S(=O)(=O)NC(=O)c2cc(C)n(-c3ccc(N(C)C)cc3)c2C)cc1 30.1%
CCCOC(=O)c1c(-c2ccc(C)cc2C)csc1NC(=O)C1C2CCC(O2)C1C(=O)O (stereo not given) 44.7%
O=C(O)C1C2CCC(O2)C1C(=O)Nc1ccc(F)cc1 (stereo not given) -6.52%
CCOC(=O)c1cc(NC(=O)C2C3CCC(O3)C2C(=O)O)cc(C(=O)OCC)c1 (stereo not given) -8.46%
COC(=O)c1c(-c2ccc(C(C)(C)C)cc2)csc1NC(=O)C1C2CCC(O2)C1C(=O)O (stereo not given) 35.5%
CCOC(=O)c1c(NC(=O)/C=C/C(=O)O)sc(C)c1-c1ccc(F)cc1 9.12%
CCOC(=O)c1c(-c2cccc3ccccc23)csc1NC(=O)C1C2CCC(O2)C1C(=O)O (stereo not given) 26.3%
